Screens as filed in PubChem BioAssay.
Pf growth 96h: inhibits malaria parasite growth, 96 h. P. falciparum luciferase reporter growth, 96 h. Potency, µM (series often up to 28.7 µM), without a hit: at the top dose activity change, negative = inhibition, usual class: inhibitors. 320,000 tested, 6.9% active. AID 504834; note: potency is the fitted concentration of half-maximal effect; % is set by controls: 0 for no effect and ±100 for the full control effect
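Two-generation exposure (96 h) targets delayed-death phenotype. Reporter parasites carrying integrated firefly luciferase, in red cells at 2% hematocrit and 0.05% parasitemia final, kept at 37 C, 5% CO2; luminescence loss indicates inhibition.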
Pf growth 48h: P. falciparum growth inhibition at 48 hours (one generation) | 310,000 tested, 5.9% active | Potency, µM (series often up to 28.7 µM), for inactives: top-dose activity change, negative = inhibition, hits mostly inhibitors | P. falciparum luciferase growth in erythrocytes, 48 h | AID 504832; note: potency is the fitted concentration of half-maximal effect; % is set by controls: 0 for no effect and ±100 for the full control effect
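Parasite viability was followed by luminescence of a genomically integrated firefly luciferase. Cultures held 0.1% parasitemia at 2% hematocrit (final), incubated under 5% CO2 at 37 C.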
HCMV inh: human cytomegalovirus inhibition | HFF cells, HCMV-luciferase reporter, 72 h; active compounds read low | activity change, negative = inhibition, % at 57.5 µM | 410,000 tested, 4.5% active | AID 1259415; in the data active = activity change below about -60%; inconclusive = no clear call, values can overlap the other calls; inactive = above about -39%; note: % is set by controls: 0 for no effect and ±100 for the full control effect
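Two-dose cell screen: HFF monolayers treated with compounds and infected with luciferase-expressing HCMV at 1 PFU/cell, 72 h at 37C, then lysed for luciferase measurement.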
Shiga toxin inh: Shiga toxin inhibition; Vero cells, Shiga toxin protein synthesis inhibition reporter; inhibition, % at 38.7 µM; 290,000 tested, 9.2% active; AID 2315; in the data active = inhibition mostly above about 28%, no sharp cut-off; inactive = mostly below about 43%; note: 0% is about no effect
Cycloheximide cs: counter-screen for Shiga toxin inhibitors: cycloheximide protein synthesis inhibition; cell reporter, cycloheximide protein synthesis inhibition counterscreen; AID 2314; max response, %; 300,000 tested, 12% active; in the data active = max response mostly above about 13%, no sharp cut-off; inactive = mostly below about 14%; note: read at 38.3 µM for the half of the compounds with a filed dose; 0% is about no effect
An asterisk follows results filed as active; i = inactive; ? = inconclusive; · = no result given; [ ] = dose if it differs, or a comment. An excerpt weighted towards active compounds, which were near 20% of everything screened. Unless noted, calls come from the whole dose curve; as a rule, active = well fitted inhibition curve with a large enough effect; inconclusive = small, poorly fitted or top-dose-only effect, or another doubt; inactive = no such curve, though single readings can be large or run the other way.

SMILES	Pf growth 96h	Pf growth 48h	HCMV inh	Shiga toxin inh	Cycloheximide cs
CC1CC1c1ccc(/C=C(\C#N)C(=O)Nc2ccc(Cl)cc2Cl)o1 (configuration not stated)	-2%	4%	-64*	-2	0
CCc1ccc(CN2CCC(Oc3ccc(C(=O)NCc4ccccn4)cc3)CC2)o1	?	?	0	-10	-8
COc1ccc(C(=O)N/C(=C\c2cn(S(=O)(=O)N(C)C)c3ccccc23)C(=O)N2CCN(C)CC2)cc1OC	·	·	-13	·	·
COc1ccccc1CNC(=O)c1cnn2c(C)c(Cc3ccc(F)cc3)c(C)nc12	·	·	6	·	·
COc1cccc(Cc2nc3ccccc3nc2SCC(=O)N2CCc3ccccc32)c1	·	·	61	·	·
CNC(=O)COC(=O)c1ccc([N+](=O)[O-])cc1Cl	22%	15%	7	-3	-2
COc1ccc(NC(=S)N(CCCN2CCC(C)CC2)Cc2cccs2)cc1Cl	-25%	-21%	-90*	6	-4
CCOc1ccc(-c2nc(S(=O)(=O)c3ccccc3)c(NC)o2)cc1	?	3%	6	-7	-4
COC(=O)c1[nH]c2ccc(Br)cc2c1NC(=O)CN1CCCCC1CCO (configuration not stated)	5.2µM*	?	-30	35	-1
CCOc1ccc(NC(=O)N2CCC(c3ccc(C)cc3)C2)cc1 (configuration not stated)	1%	26%	-29	30	18*
COc1ccc(N(C(=O)c2ccco2)C(C(=O)NC2CCCC2)c2cccs2)c(OC)c1 (configuration not stated)	8%	?	-11	-2	-4
Cc1ccc(SCC(=O)Nc2ccc(F)cc2[N+](=O)[O-])cc1C	3%	1%	3	12	-2
CC(=O)c1cc2c(cc1NC(=O)CN1Cc3ccccc3C1=O)OCO2	-10%	52%	?	31	7
COc1ccccc1NS(=O)(=O)c1cccc(C(=O)NCc2ccncc2)c1	14%	-12%	-9	·	·
COc1cc(C=c2c3ccccc3n3c2cc(-c2ccccc2)[n+]3C)cc(OC)c1OC	·	·	-101*	·	·
O=C(Nc1cccc(OC(F)(F)F)c1)c1ccc(Br)o1	?	?	-32	57	40*
COc1ccc(Oc2ccc(/C=C/C(=O)c3ccc(O)cc3)cc2[N+](=O)[O-])cc1	12µM*	12µM*	-98*	20	7
CCN(CC)S(=O)(=O)c1cc(C(=O)Nc2cc(C)on2)ccc1Cl	?	?	-64*	-5	18
C=CCC(=O)N1CCC(n2nccc2NC(=O)c2ccc3c(c2)OCO3)CC1	·	·	-3	·	·
CCc1cccc2c1NC(=O)C21N2CCCC2C(C(=O)c2ccc3ccccc3c2)C12C(=O)Nc1ccccc12 (configuration not stated)	?	?	-93*	-4	1
CCOC(=O)N1CCN(CC(=O)N2c3ccccc3CCc3ccccc32)CC1	?	5%[5.75 µM]	?	14	-2
CSCCC(NC(=O)c1ccccc1Cl)C(=O)Nc1ccc(C)c(S(=O)(=O)N2CCOCC2)c1 (configuration not stated)	?	9.3µM*	-16	·	·
CC(C)(C)C(=O)Nc1nc(-c2ccccc2)ns1	i	i	-21	84*	58*
COc1cccc(NC(=O)CN(C)C(=O)CCNC(=O)c2ccccc2OC)c1	·	·	-19	·	·
O=C(Nc1cc(Cl)cc(Cl)c1)c1ccc(F)c(S(=O)(=O)NCc2ccccc2Cl)c1	·	·	-99*	·	·
SMILES	Pf growth 96h	Pf growth 48h	HCMV inh	Shiga toxin inh	Cycloheximide cs
O=C(NCC1CCCCC1)c1cccc(Br)c1	67%	20%	-4	5	9
Cc1ccc(C(=O)Nc2ccc3c(c2)nc(CCNC(=O)c2ccco2)n3C)cc1	1%	50%	58	44*	32*
Cc1ccc(-c2nn(Cc3ccccc3)cc2/C=C/C(=O)O)cc1C	11%	·	4	-5	-4
CCOC(=O)c1cnc(SCC(=O)c2ccccc2)nc1N	37%	187%	60	113	24
CCN(CC)CC(=O)n1c2c(c3ccccc31)CCCC2	31%	-4%	11	2	4
COc1cc([N+](=O)[O-])ccc1NC(=S)NCc1ccccn1	19%	18%	-1	-4	-2
c1ccc2c(c1)[nH]c1c(N3CCOCC3)ncnc12	0%	?	-32	8	1
COc1ccc(C(=O)Nc2ccc(NC(=O)c3ccco3)cc2)cc1	12%	-11%	·	29	-6
Cc1cc(C2=NNC(=Nc3ccccc3)SC2)c(C)n1C	-8%	-23%	31	69*	35*
CC(c1nccs1)N(C)c1nc2nonc2nc1N(C)C (configuration not stated)	13µM*	8%	0	-29	-1
O=C(Cn1cc(SCc2cccc(F)c2)c2ccccc21)N1CCCC1	·	·	29	·	·
O=C(Cn1nc(Cl)nc1Cl)c1ccc(F)cc1	?	12µM*	-8	-7	9
CCC(C(=O)O)P(=O)(c1ccc(Cl)cc1)c1ccc(Cl)cc1 (configuration not stated)	-24%	2%	-34	-4	-5
CCOC(=O)[C@@H]1[C@H]2COc3ccc(Br)cc3[C@@H]2N2C(=O)N(c3ccc(F)cc3)C(=O)[C@@]12C	·	·	20	·	·
FCCCOc1ccc(-c2ccnc(-c3ccccc3)n2)cc1	0%	25%	13	81*	28*
C=CCN(C(=O)c1csnn1)C(C(=O)NC1CCCCC1)c1ccc(F)cc1 (configuration not stated)	?	?	-15	-12	-2
COC(=O)c1scc(-c2ccc(C)cc2)c1S(=O)(=O)Nc1cc(OC)c(OC)c(OC)c1	·	·	4	·	·
CC(=O)C1=C(C)N=c2s/c(=C/c3ccc4c(c3)OCO4)c(=O)n2C1c1ccc(N(C)C)cc1 (configuration not stated)	·	·	-15	·	·
Cc1cc(=O)c(C(=O)O)cn1Nc1ccc(Cl)cc1	-7%	·	9	-21	4
Cc1ccc(/C=C/C(=O)c2ccc(O)cc2)cc1	45%	128%	-7	49*	28*
COc1ccc(CC(=O)c2ccc(OC)c(OC)c2C)cc1OC	10µM*	?	-30	56*	23*
O=S(=O)(NC(=NC1CCCCC1)c1ccccc1)c1ccc(F)cc1	9.3µM*	?	5	1	2
CN(C)c1nc2c(c(=O)[nH]c(=O)n2C)n1CCOc1ccccc1	0%	-22%	56	·	1
Cc1c(/C=N/Nc2ccc([N+](=O)[O-])cn2)c2ccccc2n1Cc1ccccc1	25%	-1%	28	24	20*
COc1ccc(CCNC(=O)C2=CCN(S(=O)(=O)c3ccc(F)cc3)CC2)cc1OC	4%	-10%	-30	-1	11
COc1ccc(C(=O)N[C@H](C(=O)OCC(=O)NC(=O)c2cccn2C)C(C)C)cc1	17%	-1%	?	15	15*
O=C(C1=C[C@H](c2csc3ccccc23)C[C@H](OCCCCO)O1)N1CCN(Cc2ccccc2)CC1	2.3µM*	3.7µM*	-1	-1	-2
Cc1cc(=O)[nH]c(SCC(=O)Nc2ccc3c(c2)OCCO3)n1	?	?	-30	-14	-2
FC(F)(F)c1ccc(C2[C@H]3CN(Cc4cccnc4)[C@H](c4ccccc4)C34CC2(c2ccccc2)C4)cc1 (some centres not stated)	2.3µM*	2.9µM*	?	-2	-4
